Results on eleven compounds are retold here after ChEMBL document CHEMBL3988442, “University of Dundee, Small-Polar-MMV Screening Library” (2021).

Structures are written as SMILES. For some of these results: Results with a measured potency or affinity are listed apart.

Design in all cases: scale not given: direction of the effect not stated beside the values
Assay [1] addresses Protein translocase subunit SecA (Escherichia coli (strain K12)) (UniProt P10408). Kind of assay: Assay to Identify E. coli SecA ATPase Inhibitors. It counts as functional. The following applies: 30 µM.
For assay [2], the target named is T1, Ubiquitin-activating enzyme e1, putative (Leishmania donovani (strain BPK282A1)) (UniProt E9BSI1).
T1 sequence (whole entry): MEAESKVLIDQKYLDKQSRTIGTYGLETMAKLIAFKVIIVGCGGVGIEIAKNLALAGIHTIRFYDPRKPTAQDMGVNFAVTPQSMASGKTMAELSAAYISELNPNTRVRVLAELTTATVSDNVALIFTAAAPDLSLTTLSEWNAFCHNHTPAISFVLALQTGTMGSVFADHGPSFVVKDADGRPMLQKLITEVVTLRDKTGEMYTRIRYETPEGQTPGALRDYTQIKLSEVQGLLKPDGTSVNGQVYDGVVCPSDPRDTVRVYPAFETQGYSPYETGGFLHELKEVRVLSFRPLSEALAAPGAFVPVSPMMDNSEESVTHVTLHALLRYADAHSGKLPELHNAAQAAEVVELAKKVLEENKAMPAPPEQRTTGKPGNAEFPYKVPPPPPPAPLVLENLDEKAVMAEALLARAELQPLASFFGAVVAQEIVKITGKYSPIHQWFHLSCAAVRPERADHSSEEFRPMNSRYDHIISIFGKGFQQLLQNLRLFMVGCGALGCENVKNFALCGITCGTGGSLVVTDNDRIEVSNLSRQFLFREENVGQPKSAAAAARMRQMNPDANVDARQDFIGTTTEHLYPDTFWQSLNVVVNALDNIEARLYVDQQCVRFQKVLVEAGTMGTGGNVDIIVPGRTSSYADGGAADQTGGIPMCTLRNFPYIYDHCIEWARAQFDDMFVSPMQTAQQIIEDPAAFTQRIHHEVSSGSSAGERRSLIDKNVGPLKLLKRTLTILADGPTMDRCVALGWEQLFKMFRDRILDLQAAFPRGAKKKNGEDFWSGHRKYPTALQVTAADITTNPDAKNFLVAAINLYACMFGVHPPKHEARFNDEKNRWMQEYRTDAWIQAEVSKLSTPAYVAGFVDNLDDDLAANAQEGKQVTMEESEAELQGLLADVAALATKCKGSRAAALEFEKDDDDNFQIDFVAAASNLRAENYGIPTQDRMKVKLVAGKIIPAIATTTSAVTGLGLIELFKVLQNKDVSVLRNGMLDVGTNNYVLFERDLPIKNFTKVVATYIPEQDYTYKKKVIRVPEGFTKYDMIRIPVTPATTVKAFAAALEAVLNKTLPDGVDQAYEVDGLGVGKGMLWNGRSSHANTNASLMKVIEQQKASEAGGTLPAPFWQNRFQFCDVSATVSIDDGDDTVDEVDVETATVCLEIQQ
Kind of assay: Leishmania donovani Ubiquitin Activating Enzyme (LdE1). The class given is functional. The following applies: 30 µM.

Assay [3] deals with AMP-activated protein kinase, AMPK (Homo sapiens) (UniProt P54646+O43741+P54619+Q9UGJ0+Q9Y478+Q13131+Q9UGI9). Kind of assay: AMP-dependent Kinase enzyme assay. An in vitro enzyme assay that detects ADP turnover that is directly proportional to AMPK activity. This uses naive AMPK that is activated during the assay with MK-8722. The note with it: 30 µM. The class given is functional.

Assay [4] concerns the target Sialic acid-binding Ig-like lectin 9 (Homo sapiens) (UniProt Q9Y336). Kind of assay: Hs-Siglec9 ALPHAscreen SOP 20170721. The note with it: 10 µM.
The next assay concerns Trypanosoma cruzi. Kind of assay: Trypanosoma cruzi phosphomannomutase and mannose-1-phosphate guanylyltransferase assay. The class given is functional. The note with it: 10 µM.
Assay [5] concerns the target T2, Arginase-2, mitochondrial (Homo sapiens) (UniProt P78540).
T2 sequence (whole entry): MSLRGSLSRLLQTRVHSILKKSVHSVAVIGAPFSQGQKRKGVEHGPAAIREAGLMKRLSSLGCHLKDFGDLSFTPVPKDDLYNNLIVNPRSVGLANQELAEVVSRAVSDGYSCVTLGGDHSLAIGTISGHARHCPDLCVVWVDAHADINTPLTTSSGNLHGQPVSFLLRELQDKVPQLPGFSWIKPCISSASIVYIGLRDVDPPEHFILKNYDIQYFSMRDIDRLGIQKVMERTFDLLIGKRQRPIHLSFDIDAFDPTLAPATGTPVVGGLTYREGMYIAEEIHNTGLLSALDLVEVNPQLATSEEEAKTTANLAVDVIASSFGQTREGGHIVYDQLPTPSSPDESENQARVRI
Kind of assay: in vitro enzyme assay to detect the production of urea directly proportional to the activity of Arginase II. Further: in the data most compounds retested in dose-response had high values. The class given is functional. The note with it: 33.3 µM.

Assay [6] concerns the target T3, Proteasome subunit beta (Trypanosoma cruzi) (UniProt O96673).
T3 sequence (whole entry): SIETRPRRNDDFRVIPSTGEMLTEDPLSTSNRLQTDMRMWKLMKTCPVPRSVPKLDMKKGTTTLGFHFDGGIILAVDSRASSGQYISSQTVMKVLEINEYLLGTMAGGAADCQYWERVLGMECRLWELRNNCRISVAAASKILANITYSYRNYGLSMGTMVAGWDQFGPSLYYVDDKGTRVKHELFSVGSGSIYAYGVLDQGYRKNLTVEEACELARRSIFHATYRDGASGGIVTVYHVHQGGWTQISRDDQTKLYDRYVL
Kind of assay: Trypanosoma cruzi proteasome chymotrypsin-like activity (TcProtChymo) assay. Further: in the data most compounds retested in dose-response had high values. It counts as functional. The following applies: 9.37 µM.

For a further assay, the species on record is Homo sapiens. Kind of assay: To identify inhibition of the IFN signalling (Jak-Stat) pathway via expression of an eGFP reporter gene under the control of an IFN-stimulated response element (ISRE) containing MxA promoter. The following applies: 30 µM. The class given is functional. A general note: A reporter such as luciferase makes a cellular process visible.

The target of assay [7] is T4, Tyrosyl-tRNA synthetase, putative (Trypanosoma cruzi (strain CL Brener)) (UniProt Q4DSP6).
T4 sequence (whole entry): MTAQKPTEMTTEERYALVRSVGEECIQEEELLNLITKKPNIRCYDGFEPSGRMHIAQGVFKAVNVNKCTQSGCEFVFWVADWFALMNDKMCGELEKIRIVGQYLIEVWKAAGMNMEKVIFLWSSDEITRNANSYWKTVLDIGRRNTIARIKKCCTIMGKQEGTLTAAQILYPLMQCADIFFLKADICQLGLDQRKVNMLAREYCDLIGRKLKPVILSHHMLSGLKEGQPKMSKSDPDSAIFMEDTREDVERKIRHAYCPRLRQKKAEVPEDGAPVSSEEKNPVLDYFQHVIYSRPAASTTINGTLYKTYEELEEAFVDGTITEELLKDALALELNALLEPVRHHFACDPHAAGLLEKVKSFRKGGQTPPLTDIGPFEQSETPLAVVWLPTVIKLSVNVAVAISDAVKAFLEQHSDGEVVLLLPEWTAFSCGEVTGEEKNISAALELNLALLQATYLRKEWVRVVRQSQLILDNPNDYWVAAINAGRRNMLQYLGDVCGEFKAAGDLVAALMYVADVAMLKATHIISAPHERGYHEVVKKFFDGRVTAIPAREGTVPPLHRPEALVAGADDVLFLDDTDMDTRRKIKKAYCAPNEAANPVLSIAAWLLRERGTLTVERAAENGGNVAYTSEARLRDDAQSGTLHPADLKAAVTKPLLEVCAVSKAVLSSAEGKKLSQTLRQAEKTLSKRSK
Kind of assay: Trypanosoma cruzi tyrosyl tRNA synthetase (TcYRS) _High Tyrosine SOP. Further: in the data most compounds retested in dose-response had high values. It counts as functional. The note with it: 30 µM.

The target of assay [8] is T4, Tyrosyl-tRNA synthetase, putative (Trypanosoma cruzi (strain CL Brener)). Kind of assay: Trypanosoma cruzi tyrosyl tRNA synthetase (TcYRS) SOP. It counts as functional. The following applies: 30 µM.
In assay [9] the target is Chromo domain-containing protein 1 (Saccharomyces cerevisiae (strain ATCC 204508 / S288c) (Baker's yeast)) (UniProt P32657). Kind of assay: ScCHD-1 Enzyme Inhibition Assay. Further: in the data most compounds retested in dose-response had high values. The following applies: 30 µM. The class given is functional.
Chromo domain-containing protein 1 (Saccharomyces cerevisiae (strain ATCC 204508 / S288c) (Baker's yeast)), sequence (P32657 whole entry, the tested form may be a part): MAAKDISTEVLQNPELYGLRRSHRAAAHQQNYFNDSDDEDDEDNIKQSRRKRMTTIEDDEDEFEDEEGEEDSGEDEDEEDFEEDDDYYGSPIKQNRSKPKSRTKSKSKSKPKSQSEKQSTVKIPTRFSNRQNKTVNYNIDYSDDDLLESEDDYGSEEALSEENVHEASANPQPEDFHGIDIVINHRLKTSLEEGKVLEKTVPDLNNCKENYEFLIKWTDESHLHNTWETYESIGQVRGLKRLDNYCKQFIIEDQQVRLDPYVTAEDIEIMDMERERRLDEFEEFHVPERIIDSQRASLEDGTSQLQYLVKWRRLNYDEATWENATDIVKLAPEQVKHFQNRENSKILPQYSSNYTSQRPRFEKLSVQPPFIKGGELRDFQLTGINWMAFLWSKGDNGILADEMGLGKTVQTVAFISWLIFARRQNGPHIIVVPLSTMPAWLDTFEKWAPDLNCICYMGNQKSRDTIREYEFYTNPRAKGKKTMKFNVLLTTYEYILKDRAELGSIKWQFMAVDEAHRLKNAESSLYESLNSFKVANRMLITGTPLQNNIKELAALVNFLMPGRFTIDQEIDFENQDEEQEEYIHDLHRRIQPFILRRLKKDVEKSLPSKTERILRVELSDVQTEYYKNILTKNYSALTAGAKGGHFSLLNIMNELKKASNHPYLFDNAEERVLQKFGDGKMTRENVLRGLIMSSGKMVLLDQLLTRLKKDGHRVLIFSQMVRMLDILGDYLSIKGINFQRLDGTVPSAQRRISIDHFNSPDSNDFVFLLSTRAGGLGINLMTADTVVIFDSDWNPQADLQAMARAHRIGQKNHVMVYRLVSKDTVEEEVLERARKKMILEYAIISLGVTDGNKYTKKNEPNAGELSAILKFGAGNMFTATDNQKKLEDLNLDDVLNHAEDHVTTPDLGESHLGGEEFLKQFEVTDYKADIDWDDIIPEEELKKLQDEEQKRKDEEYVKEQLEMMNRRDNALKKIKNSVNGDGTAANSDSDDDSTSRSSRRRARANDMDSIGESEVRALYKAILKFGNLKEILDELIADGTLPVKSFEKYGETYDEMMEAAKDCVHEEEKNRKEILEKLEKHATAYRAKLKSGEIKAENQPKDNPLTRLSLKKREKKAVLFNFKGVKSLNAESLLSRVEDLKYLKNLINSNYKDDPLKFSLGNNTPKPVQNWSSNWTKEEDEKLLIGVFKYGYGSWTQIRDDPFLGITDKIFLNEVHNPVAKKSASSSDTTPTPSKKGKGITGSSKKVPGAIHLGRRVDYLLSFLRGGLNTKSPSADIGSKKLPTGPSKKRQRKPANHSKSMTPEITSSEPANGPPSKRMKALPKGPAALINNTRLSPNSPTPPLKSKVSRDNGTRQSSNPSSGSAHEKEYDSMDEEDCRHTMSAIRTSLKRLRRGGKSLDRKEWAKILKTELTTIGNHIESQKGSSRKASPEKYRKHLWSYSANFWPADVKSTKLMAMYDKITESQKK

Sialic acid-binding Ig-like lectin 9 (Homo sapiens), sequence (Q9Y336 whole entry): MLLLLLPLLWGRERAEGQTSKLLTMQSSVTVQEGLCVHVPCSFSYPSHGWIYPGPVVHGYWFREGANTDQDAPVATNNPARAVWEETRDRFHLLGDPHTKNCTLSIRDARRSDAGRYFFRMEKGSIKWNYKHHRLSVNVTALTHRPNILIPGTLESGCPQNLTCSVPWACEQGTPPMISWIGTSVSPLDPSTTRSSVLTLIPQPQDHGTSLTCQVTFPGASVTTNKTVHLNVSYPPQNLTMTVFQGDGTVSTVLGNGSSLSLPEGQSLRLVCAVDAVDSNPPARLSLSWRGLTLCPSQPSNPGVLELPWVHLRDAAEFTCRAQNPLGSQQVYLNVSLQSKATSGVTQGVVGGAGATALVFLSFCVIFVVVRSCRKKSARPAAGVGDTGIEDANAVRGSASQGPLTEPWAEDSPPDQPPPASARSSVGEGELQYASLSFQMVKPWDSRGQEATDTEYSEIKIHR
Protein translocase subunit SecA (Escherichia coli (strain K12)), sequence (P10408 whole entry): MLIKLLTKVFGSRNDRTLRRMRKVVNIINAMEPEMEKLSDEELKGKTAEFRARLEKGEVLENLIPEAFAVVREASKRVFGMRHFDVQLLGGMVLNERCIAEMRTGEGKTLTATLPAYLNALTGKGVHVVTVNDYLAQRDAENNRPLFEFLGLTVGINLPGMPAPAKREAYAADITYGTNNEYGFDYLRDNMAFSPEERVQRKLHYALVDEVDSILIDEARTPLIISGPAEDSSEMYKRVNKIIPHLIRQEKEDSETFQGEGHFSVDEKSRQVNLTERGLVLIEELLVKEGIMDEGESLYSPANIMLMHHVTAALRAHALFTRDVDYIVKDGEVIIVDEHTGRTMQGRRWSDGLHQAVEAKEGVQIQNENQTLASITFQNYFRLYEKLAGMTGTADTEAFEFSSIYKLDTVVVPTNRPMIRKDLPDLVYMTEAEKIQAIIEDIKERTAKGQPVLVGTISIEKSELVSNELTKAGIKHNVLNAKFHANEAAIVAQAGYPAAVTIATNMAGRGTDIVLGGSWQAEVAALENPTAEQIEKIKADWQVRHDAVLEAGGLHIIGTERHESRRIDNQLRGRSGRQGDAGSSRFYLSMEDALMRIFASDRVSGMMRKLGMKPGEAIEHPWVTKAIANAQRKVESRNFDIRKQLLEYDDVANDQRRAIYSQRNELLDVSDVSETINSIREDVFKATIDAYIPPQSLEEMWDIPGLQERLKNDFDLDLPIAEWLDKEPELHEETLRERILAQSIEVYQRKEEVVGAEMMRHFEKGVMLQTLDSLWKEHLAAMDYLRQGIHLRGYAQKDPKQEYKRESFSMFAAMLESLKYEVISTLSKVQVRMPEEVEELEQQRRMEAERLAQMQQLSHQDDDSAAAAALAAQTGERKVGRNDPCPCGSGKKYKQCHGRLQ

With `O=C(CCc1cc2n(n1)CCCN(Cc1ccccc1F)C2)NC1CC1`, the Percent Effect in [1] was -3.75%; in [2], 1.39%; in [3] it was 1.32%; in assay [4] it was 0.0735%; in the assay with Trypanosoma cruzi it was 6.71%; in [5] it was -2.21%. The Percent Effect was 10.2% in assay [6]; -26.8% in the assay filed under Homo sapiens; 2.1% in assay [7]; 5.13% in assay [8]; -4.12% in assay [9].
In the case of `CCC(=O)N1CCc2[nH]cnc2C12CCN(C(=O)c1snnc1C)CC2`, the Percent Effect was -0.279% in [1]; 5.33% in assay [2]; -6.44% in assay [3]; 8.1% in assay [4]; 0.876% in the assay on Trypanosoma cruzi; 10.9% in [5]. Also, the Percent Effect was 13.8% in assay [6]; 23.3% in the assay listed under Homo sapiens; 0.546% in [7]; 13.6% in assay [8]; -1.51% in assay [9].
For the compound `CN(Cc1cccc(O)c1)CC1CCCN(CCc2ccc(Cl)cc2)C1` (stereo unspecified), the Percent Effect in assay [1] is -6.32%; in [2] it was -13.5%; in [3], 1.05%; in assay [4] it was 9.76%; in the assay with Trypanosoma cruzi, 2.64%; in assay [5], 4.22%. Moreover, the Percent Effect in assay [6] is -2.32%; in the assay filed under Homo sapiens, 27.2%; in assay [7], 4.3%; in assay [8], 11.1%; in [9], -0.68%.
Take `COc1ccc(CNC(=O)Nc2cccnc2N2CCCC2)cc1O`: the Percent Effect is -2.46% in assay [1]; 16.2% in assay [2]; -3.7% in assay [3]; 16.1% in [4]; 4.81% in the assay on Trypanosoma cruzi; -7.62% in [5]. The Percent Effect in [6] is 1.62%; in the assay listed under Homo sapiens, 7.88%; in assay [7], 2.46%; in [8], 16.1%; in assay [9], -7.7%.
`CCc1noc(C)c1C(=O)N1CCCC1Cn1cc(C)cn1` (stereo unspecified): the Percent Effect in assay [1] was -3.44%; in assay [2] it was 15.8%; in assay [3], 8.82%; in assay [4], -9.39%; in the assay on Trypanosoma cruzi it was -10.4%; in assay [5] it was 0%. In addition, the Percent Effect in [6] was 3.64%; in the assay listed under Homo sapiens, -1.17%; in assay [7], 2.46%; in assay [8] it was 1.24%; in assay [9], -10.2%.
With `Cc1cc(C[C@@H]2CCC[C@H]2NCc2cc(C)c(O)c(C)c2)on1`, the Percent Effect in assay [1] is 0.891%; in assay [2], 9.46%; in [3] it was 18.3%; in assay [4] it was -0.421%; in the assay with Trypanosoma cruzi, -9.88%; in assay [5] it was -0.232%. The Percent Effect in assay [6] was 15.1%; in the assay listed under Homo sapiens, 41.8%; in assay [7], 0%; in assay [8], 9.09%; in [9], -12.1%.
With `CN(Cc1ncc[nH]1)CC(c1cccs1)N1CCOCC1` (stereo unspecified), the Percent Effect in assay [1] was -0.354%; in assay [2], 13.5%; in assay [3] it was -12.7%; in assay [4], -6.28%; in the assay with Trypanosoma cruzi it was 4.92%; in assay [5] it was -1.29%. Besides, the Percent Effect was 12.4% in [6]; 17.4% in the assay filed under Homo sapiens; 11.9% in assay [7]; 23.2% in [8]; -5.94% in assay [9].
For `NC(=O)c1cnn2c1NCC(CNCCc1ccco1)C2` (stereo unspecified), the Percent Effect in [1] is -1.64%; in assay [2], 2.63%; in assay [3] it was 2.04%; in [4] it was -0.712%; in the assay with Trypanosoma cruzi, -5.26%; in [5] it was 3.45%. The Percent Effect was 8.86% in assay [6]; 7.72% in the assay filed under Homo sapiens; 2.45% in assay [7]; 7.32% in [8]; -1.74% in [9].
Take `CCS(=O)(=O)c1ccccc1N1CCC(NC(=O)c2ccc[nH]2)CC1`: the Percent Effect in assay [1] was -4.07%; in assay [2], 8.11%; in assay [3], 1.8%; in assay [4], 7.6%; in the assay with Trypanosoma cruzi, 6.78%; in [5], -7.95%. For the same compound, the Percent Effect was 2.15% in [6]; 13% in the assay listed under Homo sapiens; 8.91% in assay [7]; 18.3% in assay [8]; -1.36% in assay [9].
`CC(=O)c1cn(CCC(=O)NCCC(=O)O)c2ccccc12`: the Percent Effect in assay [1] was 0.0873%; in [2], 9.33%; in assay [3], 1.48%; in assay [4], 3.5%; with Trypanosoma cruzi, -3.14%; in assay [5] it was -6.16%. For the same compound, the Percent Effect is 15.5% in [6]; 0.418% in the assay filed under Homo sapiens; 9.52% in [7]; 17.9% in assay [8]; -3.67% in assay [9].
For the compound `CCN1CC2(CCNCC2)COc2ccccc2S1(=O)=O`, the Percent Effect in [1] is -1.39%; in [2], 6.67%; in [3], 7.12%; in assay [4], 3.15%; with Trypanosoma cruzi it was -4.91%; in [5] it was -18.1%. Moreover, the Percent Effect in assay [6] is 13.1%; in the assay filed under Homo sapiens it was 2.26%; in assay [7] it was -7.41%; in assay [8] it was 5.13%; in assay [9], -8.01%.
